From PubChem BioAssay (NCI)
About 83,000 compounds went through this panel and 20% of them were active in at least one assay; those are over-represented in the sample as a whole.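 Percent growth is the endpoint: 0 to 100 indicates growth inhibition (40 means 60% inhibition), 0 means no net growth, and negative values indicate cell death.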 Unmarked numbers belong to inactive results. The source made the active and inactive calls. The calls were made as follows: active = growth percent below 10; inactive = the rest.

Legend:
Experiment in all cases: NCI-60 one-dose screen, 48 h (100 = growth as untreated, 0 = no growth, -100 = all killed)
Settings in all cases: 10 µM unless noted
SR leukemia = system: SR leukemia
RPMI-8226 leukemia = system: RPMI-8226 leukemia
OVCAR-8 ovarian = system: OVCAR-8 ovarian
OVCAR-5 ovarian = system: OVCAR-5 ovarian
OVCAR-4 ovarian = system: OVCAR-4 ovarian
SK-OV-3 ovarian = system: SK-OV-3 ovarian
IGROV1 ovarian = system: IGROV1 ovarian
OVCAR-3 ovarian = system: OVCAR-3 ovarian
HS 578T breast = system: HS 578T breast
NCI/ADR-RES ovarian = system: NCI/ADR-RES ovarian
T-47D breast = system: T-47D breast
BT-549 breast = system: BT-549 breast
MDA-MB-435 melanoma = system: MDA-MB-435 melanoma
SW-620 colon = system: SW-620 colon
MCF7 breast = system: MCF7 breast
HCT-116 colon = system: HCT-116 colon
HCC-2998 colon = system: HCC-2998 colon
KM12 colon = system: KM12 colon

| SMILES | growth (SR leukemia) | growth (RPMI-8226 leukemia) | growth (OVCAR-8 ovarian) | growth (OVCAR-5 ovarian) | growth (OVCAR-4 ovarian) | growth (SK-OV-3 ovarian) | growth (IGROV1 ovarian) | growth (OVCAR-3 ovarian) | growth (HS 578T breast) | growth (NCI/ADR-RES ovarian) | growth (T-47D breast) | growth (BT-549 breast) | growth (MDA-MB-435 melanoma) | growth (SW-620 colon) | growth (MCF7 breast) | growth (HCT-116 colon) | growth (HCC-2998 colon) | growth (KM12 colon) |
| --- | --- | --- | --- | --- | --- | --- | --- | --- | --- | --- | --- | --- | --- | --- | --- | --- | --- | --- |
| CC(=O)OC[C@H]1O[C@@H](n2c(=O)cc(N)[nH]c2=O)C(OC(C)=O)[C@@H]1OC(C)=O (some centres undefined) | 106% | 103% | 99.4% | 99.8% | 110% | 106% | 103% | 114% | 95.7% | 103% | 96% | 92.8% | 101% | 107% | 94.9% | 103% | 106% | 111% |
| Cc1ccc([C@H]2c3[nH]c4ccccc4c3C[C@H]3C(=O)N(CCCCCCC(=O)NO)CC(=O)N23)cc1 | 10.6% | 3.03% (active) | 39.5% | 44.7% | 59.2% | 63.3% | 57.3% | 47% | 52.5% | 94.5% | 19.5% | 68% | 38.3% | 36.5% | 35.5% | 15.8% | 55.6% | 48.2% |
| CC(=O)Cc1ccccn1 | 108% | 103% | 110% | 110% | 106% | 119% | 107% | 105% | 107% | 108% | 108% | 97.8% | 102% | 108% | 97.8% | 107% | 111% | 105% |
| CC(C)CCSc1nc(Nc2ccccc2)c(C#N)c(-c2ccc(F)cc2)n1 | 37.4% | 50% | 42.2% | 83.8% | -18% (active) | 67.2% | 33.5% | 28.8% | 49.5% | 56.8% | 46.5% | 79% | 82.5% | 46.5% | 65.2% | 24% | 83.1% | 84.8% |
| CN(C)c1nc(-c2ccco2)n2nc(-c3ccc(Cl)cc3)cc2n1 | 52.7% | 74.8% | 50.8% | 90% | -10.2% (active) | 45.9% | 55.8% | 74.1% | 65.1% | 69% | 47.9% | 86.7% | 89.6% | 62.7% | 68.2% | 43.4% | 86% | 84.4% |
| COc1ccc(-c2ccc(-c3ccc(C(=N)N)s3)s2)cc1 | -40.6% (active) | -57.5% (active) | -66.9% (active) | -92.6% (active) | -56.4% (active) | -88.9% (active) | -57.2% (active) | -80.8% (active) | -56.8% (active) | -61.7% (active) | -64% (active) | -81.3% (active) | -78.1% (active) | -69.1% (active) | -50.1% (active) | -47.8% (active) | -81% (active) | -86.8% (active) |
| COc1ccc2nc3ccccc3c(NCc3ccc(Cl)cc3)c2c1 | -29.6% (active) | -44.9% (active) | 29.7% | 26.5% | 24.5% | 64% | 16.3% | 51% | 36% | 22.9% | 49.3% | 50.2% | 24.1% | 12.8% | -56.4% (active) | 6.81% (active) | -87.6% (active) | 40.1% |
| CCCCCCCCCCCCC1CCC(=O)O1 (centres undefined) | 93.6% | 97.4% | 108% | 85.4% | 94.1% | 102% | 86.7% | 105% | 108% | 100% | 74.1% | 96.5% | 98.8% | 90.3% | 93.4% | 95.2% | 104% | 100% |
